Bioassay records deposited in PubChem by National Center for Advancing Translational Sciences (NCATS).
Six1-Eya2 blk: inhibitors of human Six1/Eya2 interaction. Q15475+O00167. AlphaScreen GST-Six1/His-Eya2 binding, biochemical; hits give low values. activity change, % (test concentration not listed). actives 0.56% (n = 360,000). AID 651725; in the data active = activity change below about -65%; inconclusive = mostly about -30% to -63%
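Compounds are tested against tagged Six1 and Eya2 proteins bridged by glutathione donor and nickel acceptor beads; after a one-hour incubation at 37 °C without light, AlphaScreen emission is recorded.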
JMJD2A Tudor: blocks the human JMJD2A Tudor domain. O75164. AlphaScreen JMJD2A-Tudor / H3K4me3 peptide binding. Potency, µM (highest dose often 114 µM), most hits filed as inhibitors. actives 4.4% (n = 390,000). AID 504339; also: nearly all actives have a fitted effect of over 50% in size
BAZ2B inh: blocks human BAZ2B; AlphaScreen BAZ2B-H3K14Ac peptide displacement; Potency, µM (series often up to 114 µM), most hits filed as inhibitors; actives 4.4% (n = 360,000); Q9UIF8; also: nearly all actives have a fitted effect of over 60% in size
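In this displacement format the biotinylated H3(5-23) peptide acetylated at Lys14 serves as ligand at 50 nM, with BAZ2B at 50 nM in PBS pH 7.4 containing 0.01% Tween-20. Donor and acceptor beads are 10 ug/mL final.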
CtBP-E1A inh: inhibitors of CtBP/E1A interaction | AlphaScreen GST-E1A/His-CtBP binding, 1536-well; hits give low values | activity change, % (concentration not given with the values) | actives 0.49% (n = 340,000); in the data active = activity change below about -65%; inconclusive = mostly about -30% to -63%
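Steps: dispense buffer (Tris pH 8.0, NaCl 300 mM, TCEP 1 mM, BSA, Tween 20); add 5X protein mix (GST-E1A, His-CtBP, 125 nM each); pin 23 nL compound; 2 h at 37 °C, dark; add 5X beads (50 ug/mL); 1 h; read.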
TDP1 inh: TDP1 (human) enzyme inhibition; Q9NUW8; actives 0.28% (n = 350,000); AID 485290; recombinant TDP1, AlphaScreen DNA substrate cleavage; Potency, µM (highest dose often 130 µM), most hits filed as inhibitors; also: nearly all actives have a fitted effect of over 40% in size
Target sequence (Q9NUW8 whole entry, looked up): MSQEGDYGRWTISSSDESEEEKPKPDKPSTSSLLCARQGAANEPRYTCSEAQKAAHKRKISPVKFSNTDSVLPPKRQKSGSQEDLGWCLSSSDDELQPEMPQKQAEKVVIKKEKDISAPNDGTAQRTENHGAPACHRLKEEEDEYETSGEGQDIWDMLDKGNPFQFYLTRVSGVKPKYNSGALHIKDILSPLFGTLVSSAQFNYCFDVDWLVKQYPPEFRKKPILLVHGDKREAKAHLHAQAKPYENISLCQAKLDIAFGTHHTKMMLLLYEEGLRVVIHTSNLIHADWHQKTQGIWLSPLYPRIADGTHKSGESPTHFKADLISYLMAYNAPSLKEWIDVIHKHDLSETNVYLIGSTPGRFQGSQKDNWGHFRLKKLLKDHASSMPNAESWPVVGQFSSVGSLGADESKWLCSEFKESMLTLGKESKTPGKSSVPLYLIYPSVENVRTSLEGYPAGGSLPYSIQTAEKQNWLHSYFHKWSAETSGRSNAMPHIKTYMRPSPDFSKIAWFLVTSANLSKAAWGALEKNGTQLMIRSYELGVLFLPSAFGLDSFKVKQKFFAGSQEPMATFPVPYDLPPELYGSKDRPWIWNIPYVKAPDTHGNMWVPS
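Steps: enzyme plus compound, 15 min RT; add biotin/phosphotyrosine-FITC oligonucleotide (15 nM final), react 5 min; add donor/acceptor beads (10 ug/ml final), 10 min; read AlphaScreen. Tdp1 at 1 nM final.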
HP1b binding inh: HP1-beta chromodomain-methylated histone interaction inhibition | AlphaScreen HP1-beta / biotin-H3K9me3 peptide binding | Potency, µM (doses to about 114 µM), usual class: inhibitors | actives 0.56% (n = 390,000); also: nearly all actives have a fitted effect of over 70% in size
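AlphaScreen: HP1-beta (50 nM) preformed 30 min with biotin-H3(1-18)K9me3 peptide (50 nM) in PBS pH 7.4, 0.01% Tween-20. Compound added for 30 min at RT, then streptavidin donor/nickel chelate acceptor beads (10 ug/mL) for 30 min.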
Hits are given with their value; - = inactive; ? = inconclusive; . = not tested or not shown; [ ] = remark or other dose. Sampled rows, rich in hits. Any-hit rate of the full collection: about 5.3%. Unless noted, calls follow the shape of the dose curve; as a rule, active = well fitted inhibition curve with a large enough effect; inconclusive = small, poorly fitted or top-dose-only effect; inactive = no such curve, though single readings can be large or run the other way.

SMILES | Six1-Eya2 blk | JMJD2A Tudor | BAZ2B inh | CtBP-E1A inh | TDP1 inh | HP1b binding inh
C/C(=N/NC(=O)c1ccccc1O)c1ccc(N2C(=O)C3CCCCC3C2=O)cc1 (stereo unspecified) | - | - | - | - | - | -
Cc1ccccc1NC(=S)NC(=O)/C=C/c1ccco1 | - | ? | 56.2µM | - | - | ?
COc1ccc(CNS(=O)(=O)c2cc3c(cc2Cl)N(C(C)=O)CCO3)cc1 | . | - | - | . | - | -
S=C(NCCN1CCOCC1)N1CCN(c2cccc(Cl)c2)CC1 | - | 8.9µM | 28µM | - | - | -
COc1ccc(Cl)cc1NC(=O)CSc1nc2c(oc3ccccc32)c(=O)n1Cc1ccco1 | . | - | - | . | - | -
COc1ccc(Br)cc1CNc1ccccc1 | - | 17.8µM | 50.1µM | . | - | ?
Cc1ccc(S(=O)(=O)N2CCN(CCC#N)CC2)cc1 | - | 3.5µM | 20µM | - | - | 45µM
COC(=O)c1cc2sccc2n1Cc1c(C)cc(C)cc1C | . | - | - | . | - | -
COc1ccccc1N1CCN(C2CCN(C(=O)COc3ccccc3)CC2)CC1 | - | - | 50µM | - | . | -
CCOC(=O)N1CCN(Cc2ccc3ccccc3c2)CC1 | - | 25.1µM | ? | . | . | ?
COc1ccc(NS(=O)(=O)c2ccc3c(c2)CCC(=O)N3)cc1 | . | - | . | . | - | .
O=C(O)c1ccccc1C(=O)Nc1ccc(Oc2ccccc2)cc1 | - | - | - | - | - | -
CCC(=O)NC(c1ccco1)c1cc(Cl)c2ccccc2c1O (stereo unspecified) | . | - | - | . | - | -
CC(C)(c1cc(Cl)c(O)c(CN2CCOCC2)c1)c1cc(Cl)c(O)c(CN2CCOCC2)c1 | - | - | . | - | . | -
COC(=O)CCc1c(C)[nH]c(C(=O)OCc2ccccc2)c1C | ? | ? | 50µM | ? | - | -
O=C1S/C(=C\c2ccc(O)c([N+](=O)[O-])c2)C(=O)N1c1ccccc1Cl | ? | 50µM | 35µM | - | - | ?
CC1CCN(c2ccccc2NC(=S)NC(=O)c2cccs2)CC1 | - | ? | 35.5µM | - | - | ?
CCOC(=O)N1CCc2c(sc(NCc3ccc(N(C)C)cc3)c2C(=O)Nc2ccccc2OCC)C1 | . | 13µM | 8.9µM | . | - | ?
Nc1nc(-c2ccccn2)nc(N)c1Cc1c(F)cccc1Cl | -79 | 79µM | 8.9µM | -92 | - | -
Cc1cc(C)c2c(N)c(C(=O)NC3CCCC3)sc2n1 | - | - | - | - | - | -
CCC(CC)N1CCN(C(=O)c2cc(OC)c(OC)c(OC)c2)CC1 | - | 50µM | ? | - | . | ?
Cc1cc(NC(=O)CS(=O)(=O)c2ccc(Cl)cc2)no1 | - | 79µM | - | . | - | -
COc1ccc(NC(=O)/C(C#N)=C\c2ccc(Br)o2)cc1 | - | 56µM | ? | . | . | -
O=C(NCC1CCCO1)c1nn2c(C(F)(F)F)cc(-c3cccs3)nc2c1Cl (stereo unspecified) | - | - | - | - | - | -
N#Cc1c(N2C(=O)C3C4C=CC(C4)C3C2=O)sc2c1CCC2 (stereo unspecified) | - | - | - | - | - | -
SMILES | Six1-Eya2 blk | JMJD2A Tudor | BAZ2B inh | CtBP-E1A inh | TDP1 inh | HP1b binding inh
COc1ccc(NC(=S)N2CCN(S(=O)(=O)c3ccc(OC)cc3)CC2)cc1 | - | 89µM | ? | - | - | -
O=C(NN1C(=O)/C(=C\c2cccnc2)SC1=S)C(c1ccccc1)c1ccccc1 | - | ? | - | - | - | ?
CCN(CCCNc1cc2c(c(N)c1S(=O)(=O)O)C(=O)c1ccccc1C2=O)c1ccccc1 | -65.3 | . | . | - | . | .
Cc1cc2ccccc2n2c(SCC(=O)Nc3cccc(C(F)(F)F)c3)nnc12 | . | - | - | . | . | -
CC(C)Nc1cc(C(C)(C)C)nc2c(-c3ccccc3)cnn12 | - | - | - | - | - | -
Cc1ccc(CNC(=O)c2cc3cc(C)ccc3n2C)cc1 | . | - | - | . | - | -
O=C(CN1CCCCCC1)Nc1ccccc1F | - | 2.2µM | 56µM | - | - | ?
CCCCCn1ncc2c3sc(C)cc3n(C)c2c1=O | . | - | . | . | - | .
Cc1ccc(-c2ccc(CCC(=O)O)n2-c2cccc(O)c2)cc1 | - | ? | ? | - | - | -
